# Assay outcomes as filed in PubChem.
# CHX counter: counter-screen for Shiga toxin inhibitors: cycloheximide protein synthesis inhibition | cell reporter, cycloheximide protein synthesis inhibition counterscreen | max response, % | actives 12% (n = 300,000) | AID 2314; in the data active = max response mostly above about 13%, no sharp cut-off; inactive = mostly below about 14%; also: read at 38.3 µM for the half of the compounds with a filed dose; 0% is about no effect
# Pf growth 48h: inhibits P. falciparum growth in the first generation, 48 h | actives 5.9% (n = 310,000) | P. falciparum luciferase growth in erythrocytes, 48 h | Potency, µM (top dose mostly 28.7 µM), without a hit: top-dose activity change, negative = inhibition, actives largely listed as inhibitors; also: potency is read from the fitted curve at half-maximal effect; % is scaled to controls: 0 for no effect and ±100 for the full control effect
#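 Here the parasites carry a stable luciferase gene and grow inside erythrocytes in Albumax-based RPMI medium with compound for one erythrocytic cycle. Activity is scored as loss of luminescent signal.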
# AMA1-RON2 inh: inhibitors of Plasmodium falciparum AMA1-RON2 interaction; AlphaScreen AMA1-biotinylated RON2 peptide binding; actives 0.2% (n = 360,000); Potency, µM (series often up to 58.2 µM), inactives show at the top dose activity change, negative = inhibition, most hits filed as inhibitors; AID 720542;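 also: potency is read from the fitted curve at half-maximal effect; 0% = vehicle wells and -100% = peptide control; nearly all actives have a fitted effect of over 45% in size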
#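 AMA1 (3D7) with his tag at 25 nM final met compounds first, then biotinylated RON2 peptide at 25 nM; detection used donor plus acceptor beads, 10 µg/mL apiece, read by AlphaScreen after 30 min at room temperature.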
# Pf growth 96h: inhibits malaria parasite growth, 96 h | actives 6.9% (n = 320,000) | P. falciparum luciferase reporter growth, 96 h | Potency, µM (series often up to 28.7 µM), for the others: top-dose activity change, negative = inhibition, actives largely listed as inhibitors; also: potency is read from the fitted curve at half-maximal effect; % is scaled to controls: 0 for no effect and ±100 for the full control effect
#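 Delayed-death screen, second-generation endpoint: infected erythrocytes, 2% hematocrit, 0.05% parasitemia final; 96 hours at 37 C, 5% CO2; luciferase detection reagent; luminescence decrease equals reduced growth.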
# Shiga inhibitor: Shiga toxin inhibition; actives 9.2% (n = 290,000); inhibition, % at 38.7 µM; Vero cells, Shiga toxin protein synthesis inhibition reporter; in the data active = inhibition mostly above about 28%, no sharp cut-off; inactive = mostly below about 43%; also: 0% is about no effect
# HCV inh: blocks hepatitis C virus | Huh7.5.1 HCVcc-Cre infection, luciferase reporter, 44 h | Potency, µM (highest dose often 41.8 µM), for inactives: at the top dose activity change, negative = inhibition, most hits filed as inhibitors | actives 3.4% (n = 340,000) | AID 651820; also: potency is read from the fitted curve at half-maximal effect; % is scaled to controls: 0 for no effect and ±100 for the full control effect
#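 Luciferase read-out (15 sec integration) after a 15 min room-temperature substrate step quantifies HCVcc-Cre infection. Cells, 1,000 per well, had compound added 4 h post-plating, then virus at ~0.5 moi, and were cultured 44 h.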
# * = called active by the depositor; ? = inconclusive; / = no result shown; [ ] = remark or other dose. Rows were chosen to be rich in hits. Some 21% of all compounds tested hit in one or more screens of this group. Unless noted, calls follow the shape of the dose curve; as a rule, active = well fitted curve in the direction sought with a large enough effect; inconclusive = small, poorly fitted or top-dose-only effect, or another doubt; inactive = no such curve, though single readings can be large; an effect the other way counts as inactive or inconclusive.
SMILES,CHX counter,Pf growth 48h,AMA1-RON2 inh,Pf growth 96h,Shiga inhibitor,HCV inh
Cc1ccc(N2C(=O)C3C(C2=O)C(C(=O)c2ccc(Cl)cc2)N2CCCC32)cc1 (centres undefined),14.2,?,2.9%,/,16.0,15.7%
COc1ccc(NC(=O)NCc2ccccc2F)cc1OC,-1.4,6.3%,7.8%,10.4µM*,-22.3,-7.9%
COc1ccc(-n2c(COc3ccc(C)cc3)nnc2SCc2ccc(C#N)cc2)cc1,-3.0,?,-6.4%,?,-5.3,22.4µM*
Cc1cc(C)c2sc(N(CCCN(C)C)C(=O)c3ccc(S(=O)(=O)N4CCCc5ccccc54)cc3)nc2c1,/,9.28µM*,?,?,/,?
COc1ccc(C(=O)CC(c2ccccc2)S(=O)(=O)c2ccc(C)cc2)cc1 (centres undefined),-3.1,-4.5%,/,?,-11.5,10.2%
CN(CC(=O)Nc1ccccc1Cl)C(=O)Cn1cc(C(F)(F)F)cc(Cl)c1=O,/,53.9%,-11.9%,30.4%,/,11.7%
CCC(=O)Nc1cccc(NC(=S)NC(=O)c2ccc(Cl)cc2Cl)c1,42.4*,2.8%,7.2%[2.32 µM],?,23.4,?
COC(=O)c1ccc(NC(=O)c2ccc(C)cc2)o1,22.2*,113.5%,-2.8%,171.1%,48.5*,?
O=c1cc(C(Cl)(Cl)Cl)oc2c1ccc1ccccc12,-1.3,0.131µM*,-13.3%,0.262µM*,21.6,?
COc1ccc(CNC(=O)CCCC2=NS(=O)(=O)c3ccccc3N2)cc1,-1.2,13.4%,0.0%,10.4µM*,-2.0,11.4%
Cc1ccc(C)c(NC(=O)COc2coc(CN3CCc4ccccc4C3)cc2=O)c1,/,-17.7%,4.6%,?,/,?
COc1cccc(NC(=O)c2ccccc2-c2nc(-c3ccc(F)cc3)no2)c1,8.0,?,-7.6%,17.8%,22.0,?
CNc1nc(N)c([N+](=O)[O-])c(Nc2cccc(Cl)c2)n1,-1.7,-19.7%,1.9%,-23.8%,8.7,8.91µM*
Cc1cc(C)c(C(=O)Nc2ccc(Br)c(C(F)(F)F)c2)c(C)c1,8.3,13.1µM*,34.4%,9.28µM*,14.5,?
CC(C)C[C@H](NC(=O)[C@H](Cc1cnc[nH]1)NC(=O)[C@@H](N)Cc1cnc[nH]1)C(=O)NCC(=O)NCC(=O)N[C@@H](C)C(=O)N[C@@H](CCCCN)C(=O)N[C@@H](CCC(N)=O)C(=O)N[C@@H](C)C(=O)NCC(=O)N[C@@H](CC(=O)O)C(=O)N[C@H](C(=O)O)C(C)C,-1.8,/,/,/,-16.7,/
O=C(NCc1ccccn1)C(C(=O)c1ccc(F)cc1)n1ccccc1=O (centres undefined),-2.6,7.3%,58.7%,13.1µM*,-6.0,4.9%
O=C(Nc1ccon1)c1ccc(N2CCCCC2)c([N+](=O)[O-])c1,45.5*,125.3%,-6.8%,?,99.0*,-22.2%
CCc1nc2c(OCC3CCCCC3)cccn2c1N(C=O)Cc1ccc(OC)cc1,/,/,-11.3%,/,/,/
Cc1cc(C(=O)Nc2ccc(C(=O)O)cc2)c(C)o1,6.5,40.3%,-5.1%,-23.9%,8.7,15.6%
CC1=C(C#N)c2nc(N)c(C#N)c(C)c2/C1=C\c1ccc(OCC(=O)O)c(Cl)c1,-3.6,-3.4%,15.3%,-4.3%,-1.5,9.0%
CC(=O)N/C(=C/c1ccc2c(c1)OCO2)C(=O)NCc1ccccc1,3.9,12.7%,-3.7%,-12.5%,-8.3,25.0%
CCOCc1cn(CC(=O)c2ccc([N+](=O)[O-])cc2)c(C)nc1=N,-2.7,1.04µM*,-6.0%,/,-18.0,?
O=C(NC1CCCCC1)c1ccc(CS(=O)Cc2ccc(Cl)cc2)o1 (centres undefined),-1.3,-7.9%,-5.2%,7.8%,-1.9,3.1%
CCOc1ccc(CCNC(=O)C2=C(C)C(=O)OC23CCC(C)CC3)cc1 (centres undefined),-1.8,-3.5%,-3.6%,10.4µM*,-8.4,-14.9%[8.37 µM]
COc1cc(C(=O)Oc2cc(N)n(S(=O)(=O)c3ccc(F)cc3)n2)cc(OC)c1OC,-4.3,2.5%,0.3%,4.65µM*,-3.2,20.1%
SMILES,CHX counter,Pf growth 48h,AMA1-RON2 inh,Pf growth 96h,Shiga inhibitor,HCV inh
N#CC1=C(N)N2C(=C(C#N)C1c1ccc(Br)cc1)Nc1ccccc12 (centres undefined),7.1,?,6.4%,9.28µM*,6.2,6.31µM*
O=C(NCCCN1CCN(c2ccccc2F)CC1)Nc1ccccc1[N+](=O)[O-],-5.8,-21.6%,3.2%,-18.0%,-2.9,-15.4%
CCCCC(=O)N(C)c1c(CC)nc2c(OCc3cccc(Cl)c3)cccn12,/,/,-1.7%,/,/,/
CCN(CC)CCNCc1cc(Cl)ccc1OCc1ccccc1F,-1.5,5.86µM*,-6.6%,-0.4%,3.0,-43.5%
c1cncc(CN=C2Nc3ccccc3CS2)c1,15.9,35.6%,-1.5%,?,51.0,9.2%
NNc1ccccc1C(F)(F)F,28.2*,59.8%,17.1%,41.6%,62.8,19.3%
O=C(OCc1nc2ccccc2s1)c1cc2ccccc2oc1=O,34.0*,121.8%,/,144.1%,39.5*,12.9%
COc1ccc(CNC(=O)c2ccc(SC)cc2OC)cc1,1.0,?,-3.8%,?,-8.5,-28.9%
CC(=O)c1sc(N/N=C/c2cccc([N+](=O)[O-])c2)nc1C,2.5,52.3%,24.9%,125.9%,33.4,-0.5%
CCOc1ncccc1C(=O)OCc1nnc(-c2ccccc2)o1,11.8,6.7%,0.0%,?,21.4,18.0%
CC(C)(C)N1CC(COc2ccccc2)OC1=O (centres undefined),20.7*,45.4%,0.5%,28.6%,23.1,8.7%
C=CCOc1c(Br)cc(CNn2c(C)n[nH]c2=S)cc1OC,-0.8,-9.5%,72.5%,-27.6%,-2.8,-23.7%
O=C(N/N=C1/CCc2ccccc21)C1CC1,32.9*,26.2%,5.0%,55.1%,92.0*,6.9%
COCCNC(=O)C1CCCN(C(=O)c2cccnc2Oc2ccccc2)CC1 (centres undefined),/,/,4.9%,/,/,/
COc1ccc(CCN(C)CCCN2CCc3cc(OC)c(OC)cc3CC2=O)cc1OC,3.5,?,/,?,-4.8,/
O=c1ccn(-c2cccc(C(F)(F)F)c2)nc1-c1ccn(-c2ccccc2)n1,9.8,10.4µM*,1.6%,0.0%,-18.3,-14.0%
Cc1ccc(S(=O)(=O)N2CCN(C(=O)CN3CCCSc4ccccc43)CC2)cc1,/,?,-4.0%,?,/,10.3%
CN(C)S(=O)(=O)c1ccc(S(=O)(=O)N2CCCC(C(=O)NC3CCCC3)C2)cc1 (centres undefined),-3.6,-5.0%,-14.4%,1.5%,-8.1,?
CCOc1ccc(NC(=S)Nc2ccc(OC)cc2)cc1,1.2,-10.6%,-9.2%,?,48.3,4.7%
